About 2,000 (36%) of roughly 5,500 compounds were called active. Inconclusive results (about 18%) are left out. Cut-off read from the data, not from the text of the source: active = normalized growth mostly below about 0.91 (no sharp cut-off); inconclusive = no clear call, values can overlap the other calls; inactive = mostly above about 0.92. This is one part of the list.
Assay: chemical genetic growth profiling, strain panel (AID 1159580);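 note: tested at 20 µM; growth read once vehicle control cultures reached saturation at 30 °C; 1 = growth at the plate median or of vehicle wells; lower values mean less growth of the strain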
Conditions: growth OD

Measured: normalized growth

CC1(C)C2CC[C@]3(C)C(C(=O)C=C4[C@@H]5C[C@@](C)(C(=O)O)CC[C@]5(C)CC[C@]43C)[C@@]2(C)CC[C@@H]1OC(=O)CCC(=O)O (stereo partly drawn)
inactive: S. cerevisiae deletion strains, locus YKL009W, strain mrt4, stronger effect = lower value 0.975 | S. cerevisiae deletion strains, locus YKL068W, stronger effect = lower value 0.986 | S. cerevisiae deletion strains, locus YKL085W, strain MDH1 (second series), stronger effect = lower value 0.984 | S. cerevisiae deletion strains, locus YKL085W, strain MDH1, stronger effect = lower value 0.984 | S. cerevisiae deletion strains, locus YKL160W, strain elf1, stronger effect = lower value 0.938 | S. cerevisiae deletion strains, locus YKL190W, strain CNB1, stronger effect = lower value 0.991 | S. cerevisiae deletion strains, locus YKR001C, strain vps1, stronger effect = lower value 0.999 | S. cerevisiae deletion strains, locus YKR026C, strain gcn3, stronger effect = lower value 0.987 | S. cerevisiae deletion strains, locus YKR091W, strain srl3, stronger effect = lower value 0.989 | S. cerevisiae deletion strains, locus YLL001W, strain dnm1, stronger effect = lower value 1 | S. cerevisiae deletion strains, locus YLL026W, stronger effect = lower value 0.977 | S. cerevisiae deletion strains, locus YLL041C, strain sdh2, stronger effect = lower value 0.982 | S. cerevisiae deletion strains, locus YLR027C, strain aat2, stronger effect = lower value 1 | S. cerevisiae deletion strains, locus YLR039C, strain RIC1, stronger effect = lower value 0.944 | S. cerevisiae deletion strains, locus YLR058C, strain SHM2, stronger effect = lower value 0.986 | S. cerevisiae deletion strains, locus YLR102C, strain apc9, stronger effect = lower value 0.996 | S. cerevisiae deletion strains, locus YLR221C, strain rsa3, stronger effect = lower value 1 | S. cerevisiae deletion strains, locus YLR258W, strain gsy2, stronger effect = lower value 0.98 | S. cerevisiae deletion strains, locus YLR262C, strain YPT6 (second series), stronger effect = lower value 0.962 | S. cerevisiae deletion strains, locus YLR262C, strain YPT6, stronger effect = lower value 0.91 | S. cerevisiae deletion strains, locus YLR268W, strain sec22, stronger effect = lower value 0.998 | S. cerevisiae deletion strains, locus YLR320W, strain mms22, stronger effect = lower value 0.999 | S. cerevisiae deletion strains, locus YLR330W, strain CHS5, stronger effect = lower value 0.992 | S. cerevisiae deletion strains, locus YLR342W, strain FKS1 (second series), stronger effect = lower value 0.995 | S. cerevisiae deletion strains, locus YLR342W, strain FKS1, stronger effect = lower value 0.985 | S. cerevisiae deletion strains, locus YLR357W, strain rsc2, stronger effect = lower value 0.967 | S. cerevisiae deletion strains, locus YLR370C, strain arc18, stronger effect = lower value 0.967 | S. cerevisiae deletion strains, locus YLR371W, strain rom2, stronger effect = lower value 1 | S. cerevisiae deletion strains, locus YLR384C, strain iki3, stronger effect = lower value 0.983 | S. cerevisiae deletion strains, locus YLR418C, strain cdc73, stronger effect = lower value 0.968 | S. cerevisiae deletion strains, locus YML016C, strain PPZ1, stronger effect = lower value 1 | S. cerevisiae deletion strains, locus YML032C, strain rad52, stronger effect = lower value 0.994 | S. cerevisiae deletion strains, locus YML120C, strain ndi1, stronger effect = lower value 0.997 | S. cerevisiae deletion strains, locus YML124C, strain tub3, stronger effect = lower value 1 | S. cerevisiae deletion strains, locus YMR058W, strain fet3, stronger effect = lower value 1.04 | S. cerevisiae deletion strains, locus YMR078C, strain ctf18, stronger effect = lower value 0.976 | S. cerevisiae deletion strains, locus YMR125W, strain sto1, stronger effect = lower value 0.975 | S. cerevisiae deletion strains, locus YMR129W, stronger effect = lower value 0.99 | S. cerevisiae deletion strains, locus YMR205C, strain PFK2, stronger effect = lower value 0.97 | S. cerevisiae deletion strains, locus YMR223W, strain ubp8, stronger effect = lower value 0.973 | S. cerevisiae deletion strains, locus YMR231W, strain pep5, stronger effect = lower value 0.978 | S. cerevisiae deletion strains, locus YMR263W, strain SAP30, stronger effect = lower value 1 | S. cerevisiae deletion strains, locus YMR307W, strain GAS1, stronger effect = lower value 1.01 | S. cerevisiae deletion strains, locus YNL067W, strain RPL9B, stronger effect = lower value 1.02 | S. cerevisiae deletion strains, locus YNL071W, strain lat1, stronger effect = lower value 0.994 | S. cerevisiae deletion strains, locus YNL183C, strain NPR1, stronger effect = lower value 0.991 | S. cerevisiae deletion strains, locus YNL209W, strain ssb2, stronger effect = lower value 0.967 | S. cerevisiae deletion strains, locus YNL233W, strain BNI4, stronger effect = lower value 1.03 | S. cerevisiae deletion strains, locus YNL248C, strain rpa49, stronger effect = lower value 0.909 | S. cerevisiae deletion strains, locus YNL250W, strain rad50, stronger effect = lower value 0.949 | S. cerevisiae deletion strains, locus YNL271C, strain bni1, stronger effect = lower value 0.983 | S. cerevisiae deletion strains, locus YNL298W, strain CLA4, stronger effect = lower value 0.997 | S. cerevisiae deletion strains, locus YNL307C, strain MCK1, stronger effect = lower value 0.992 | S. cerevisiae deletion strains, locus YNL322C, strain KRE1 (second series), stronger effect = lower value 0.979 | S. cerevisiae deletion strains, locus YNL322C, strain KRE1, stronger effect = lower value 0.99 | S. cerevisiae deletion strains, locus YNR049C, strain mso1, stronger effect = lower value 0.983 | S. cerevisiae deletion strains, locus YNR052C, strain pop2, stronger effect = lower value 0.975 | S. cerevisiae deletion strains, locus YOL006C, strain TOP1, stronger effect = lower value 1.04 | S. cerevisiae deletion strains, locus YOL012C, strain htz1 1.07 | S. cerevisiae deletion strains, locus YOL147C, strain pex11, stronger effect = lower value 0.989 | S. cerevisiae deletion strains, locus YOR001W, strain rrp6, stronger effect = lower value 1.03 | S. cerevisiae deletion strains, locus YOR061W, strain CKA2, stronger effect = lower value 0.991 | S. cerevisiae deletion strains, locus YOR069W, strain VPS5, stronger effect = lower value 0.982 | S. cerevisiae deletion strains, locus YOR070C, strain gyp1, stronger effect = lower value 0.986 | S. cerevisiae deletion strains, locus YOR080W, strain dia2, stronger effect = lower value 1.01 | S. cerevisiae deletion strains, locus YOR083W, strain WHI5, stronger effect = lower value 0.891 | S. cerevisiae deletion strains, locus YOR106W, strain vam3, stronger effect = lower value 0.896 | S. cerevisiae deletion strains, locus YOR136W, strain idh2, stronger effect = lower value 0.998 | S. cerevisiae deletion strains, locus YOR144C, strain elg1, stronger effect = lower value 1 | S. cerevisiae deletion strains, locus YOR184W, strain ser1, stronger effect = lower value 0.96 | S. cerevisiae deletion strains, locus YOR231W, strain MKK1, stronger effect = lower value 1.06 | S. cerevisiae deletion strains, locus YOR265W, strain rbl2, stronger effect = lower value 0.974 | S. cerevisiae deletion strains, locus YOR270C, strain vph1, stronger effect = lower value 0.867 | S. cerevisiae deletion strains, locus YOR290C, strain snf2, stronger effect = lower value 0.96 | S. cerevisiae deletion strains, locus YOR316C, strain cot1, stronger effect = lower value 0.992 | S. cerevisiae deletion strains, locus YPL051W, strain arl3, stronger effect = lower value 0.966 | S. cerevisiae deletion strains, locus YPL055C, strain LGE1, stronger effect = lower value 1.08 | S. cerevisiae deletion strains, locus YPL078C, strain atp4, stronger effect = lower value 0.962 | S. cerevisiae deletion strains, locus YPL106C, strain sse1, stronger effect = lower value 0.986 | S. cerevisiae deletion strains, locus YPL240C, strain hsp82, stronger effect = lower value 0.978 | S. cerevisiae deletion strains, locus YPL241C, strain CIN2, stronger effect = lower value 0.992 | S. cerevisiae deletion strains, locus YPL256C, strain CLN2, stronger effect = lower value 1.05 | S. cerevisiae deletion strains, locus YPR119W, strain clb2, stronger effect = lower value 0.992 | S. cerevisiae deletion strains, locus YPR141C, strain kar3, stronger effect = lower value 0.999 | S. cerevisiae deletion strains, locus YPR163C, strain tif3, stronger effect = lower value 0.983 | S. cerevisiae deletion strains, locus YPR167C, strain met16, stronger effect = lower value 0.99 | S. cerevisiae deletion strains, strain wtn01, stronger effect = lower value 0.976 | S. cerevisiae strains, strain wild type, stronger effect = lower value 0.991

Source: PubChem BioAssay AID1159580 (chemical genetic matrix, 2015)
